According to PubChem BioAssay (Tox21):
Several values for one entry are separate records, joined by “and”; a condition that tells them apart may be missing. Identical values can stand only once. Inconclusive results are not listed. Activity calls are given as the source filed them. Unless noted, the call rests on the fitted dose curve; in most records, active means well fitted curve in the direction sought with a large enough effect in the repeat runs; inconclusive means weak or mixed curves; inactive means no such curve, though single readings can be large; an effect the other way counts as inactive or inconclusive.

Legend:
[1] = qHTS assay for small molecules that induce genotoxicity in human embryonic kidney cells expressing luciferase-tagged ATAD5 (AID 651632); further: nearly all actives have a fitted effect of over 15% in size; further: potency means the concentration at half of the fitted maximal effect
In short: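 Quantitative HTS in HEK293T expressing luciferase-tagged ATAD5, whose levels rise upon DNA damage. Exposure ran 16 hr at 37C and 5% CO2, with luminescence read 30 min after Amplite addition at room temperature.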

[2] = qHTS assay for small molecule agonists of the p53 signaling pathway - cell viability (AID 651633; calls by dose curve;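 further: p53RE-bla HCT reporter cells with a stable beta-lactamase p53 reporter; series mostly up to about 83 µM; on the % scale 0 is the no-effect control and ±100 the full control effect; nearly all actives have a fitted effect of over 30% in size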)
In short: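 p53RE-bla cells were treated with compound for 16 hours at 37 C. Cytotoxicity was then measured as CellTiter-Glo luminescence after 30 min at room temperature.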

[3] = qHTS assay for small molecules that induce genotoxicity in human embryonic kidney cells expressing luciferase-tagged ATAD5 - cell viability (AID 651634; calls by dose curve; further: on the % scale 0 is the no-effect control and ±100 the full control effect; nearly all actives have a fitted effect of over 25% in size)
In short: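 After 15.5 hr incubation with compound at 37C, 5% CO2, HEK293T ATAD5-luciferase cells received CellTiter-Fluor reagent; fluorescence intensity was quantified following 30 min at 37C.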

[4] = qHTS assay for small molecule disruptors of the mitochondrial membrane potential - cell viability (AID 720634; calls by dose curve;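 further: human HepG2 liver cancer cells; series mostly up to about 83 µM; on the % scale 0 is the no-effect control and ±100 the full control effect; nearly all actives have a fitted effect of over 20% in size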)
In short: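 ATP-based luminescent viability readout (CellTiter-Glo, 30 min, room temperature) in HepG2 cells multiplexed with the m-MPI membrane potential dye; compound exposure lasted 1 hr at 37 C.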

[5] = qHTS assay to test for compound auto fluorescence at 590 nm (red) in HepG2 cells (AID 720674); further: on the % scale 0 is the no-effect control and ±100 the full control effect
In short: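 Fluorescence at 590 nm emission following 540 nm excitation was recorded from HepG2 wells one hour after compound transfer, with DMSO-only wells as vehicle and Rose Bengal sodium equivalency as the scale.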

[6] = qHTS assay to test for compound auto fluorescence at 535 nm (green) in HepG2 cells (AID 720675); further: on the % scale 0 is the no-effect control and ±100 the full control effect
[7] = qHTS assay to test for compound auto fluorescence at 460 nm (blue) in HEK293 cells (AID 720678); further: on the % scale 0 is the no-effect control and ±100 the full control effect
In short: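 HEK293, 2,000 cells/well, 10% dialyzed FBS; attach 4-5 hr 37C; pin compound or DMSO; o/n 37C/5% CO2; fluorescence 405/460 nm; triamterene-equivalent units.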

[8] = qHTS assay to test for compound auto fluorescence at 590 nm (red) in HEK293 cells (AID 720679); further: on the % scale 0 is the no-effect control and ±100 the full control effect
In short: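 Intensity at 540nm excitation and 590nm emission is reported as Rose Bengal sodium-equivalent autofluorescence. Measurements followed overnight exposure (37C, 5% CO2) of HEK293 cells, 2,000 per well, to 23 nL compound.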

[9] = qHTS assay to test for compound auto fluorescence at 535 nm (green) in HEK293 cells (AID 720680); further: on the % scale 0 is the no-effect control and ±100 the full control effect
[10] = qHTS assay to test for compound auto fluorescence at 460 nm (blue) in HEK293 cell free culture (AID 720681); further: on the % scale 0 is the no-effect control and ±100 the full control effect
In short: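 Compounds were added to cell-free DMEM with 10% FBS and fluorescence read directly. The blue channel used 405 nm excitation and 460 nm emission, with triamterene as the reference fluorophore.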

[11] = qHTS assay to test for compound auto fluorescence at 535 nm (green) in HEK293 cell free culture (AID 720682); further: on the % scale 0 is the no-effect control and ±100 the full control effect
In short: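 Green-channel intensity (Ex/Em 485/535 nm) was recorded from compound-treated wells containing only DMEM with 10% FBS. Fluorescein provided the equivalency standard.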

[12] = qHTS assay to test for compound auto fluorescence at 590 nm (red) in HEK293 cell free culture (AID 720683); further: on the % scale 0 is the no-effect control and ±100 the full control effect
In short: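 Cell-free wells of DMEM with 10% FBS received compound, and intrinsic fluorescence was read at excitation/emission 540/590 nm. Values expressed as equivalence to Rose Bengal sodium.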

[13] = qHTS assay to test for compound auto fluorescence at 590 nm (red) in HepG2 cell free culture (AID 720684); further: on the % scale 0 is the no-effect control and ±100 the full control effect
In short: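 Rose Bengal sodium served as the reference for red signal. Test compounds were dispensed into serum-containing MEM (10% FBS) without cells, and plates were read at 540/590 nm.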

[14] = qHTS assay to test for compound auto fluorescence at 535 nm (green) in HepG2 cell free culture (AID 720686); further: on the % scale 0 is the no-effect control and ±100 the full control effect
[15] = qHTS assay to test for compound auto fluorescence at 460 nm (blue) in HepG2 cells (AID 720687); further: on the % scale 0 is the no-effect control and ±100 the full control effect
In short: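 HepG2 cells in MEM with 10% FBS, attached overnight at 37 C, were exposed to compound or DMSO for 1 hr at 37 C, 5% CO2. Blue fluorescence was read at 405/460 nm, with triamterene as reference fluorophore.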

[16] = biological target: Glucocorticoid receptor (Homo sapiens) (UniProt P04150); assay: qHTS assay to identify small molecule agonists of the glucocorticoid receptor (GR) signaling pathway (AID 720691; active means well fitted activation curve with a large enough effect in the signal ratio in the repeat runs, not every such curve was filed as active; the % refers to the signal ratio; further: on the % scale 0 is the no-effect control and ±100 the full control effect)
In short: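 Cells: GR-bla HeLa, endogenous GR with stably integrated GRE-beta-lactamase reporter. Treatment 18 h, 37 C, compounds delivered in DMSO. Detection via LiveBLAzer B/G FRET substrate, 2 h RT, fluorescence intensity.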

[17] = biological target: Glucocorticoid receptor (Homo sapiens) (UniProt P04150); assay: qHTS assay to identify small molecule antagonists of the glucocorticoid receptor (GR) signaling pathway (AID 720692; active means well fitted inhibition curve with a large enough effect in the signal ratio in the repeat runs, not every such curve was filed as active; the % refers to the signal ratio; further: on the % scale 0 is the no-effect control and ±100 the full control effect)
In short: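 Quantitative HTS in antagonist format: HeLa cells expressing endogenous GR and a stably integrated GRE-bla reporter, stimulated with 5 nM dexamethasone (final) alongside test compounds for 18 h.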

[18] = qHTS assay to test for compound auto fluorescence at 460 nm (blue) in HepG2 cell free culture (AID 720685); further: on the % scale 0 is the no-effect control and ±100 the full control effect
In short: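 Cell-free plates of MEM plus 10% FBS received 23 nL compound or DMSO vehicle; blue-channel (405/460 nm) intensity scored against triamterene as reference fluorophore.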

[19] = qHTS assay for small molecule disruptors of the mitochondrial membrane potential (AID 720635); further: potency means the concentration at half of the fitted maximal effect
In short: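 HepG2 cells exposed to compound 1 hr at 37C, then Mito-MPS dye 30 min. Ratio read of aggregate (540/590 nm) versus monomer (490/535 nm) fluorescence.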

Sequence of Glucocorticoid receptor (Homo sapiens) (P04150 whole entry, looked up): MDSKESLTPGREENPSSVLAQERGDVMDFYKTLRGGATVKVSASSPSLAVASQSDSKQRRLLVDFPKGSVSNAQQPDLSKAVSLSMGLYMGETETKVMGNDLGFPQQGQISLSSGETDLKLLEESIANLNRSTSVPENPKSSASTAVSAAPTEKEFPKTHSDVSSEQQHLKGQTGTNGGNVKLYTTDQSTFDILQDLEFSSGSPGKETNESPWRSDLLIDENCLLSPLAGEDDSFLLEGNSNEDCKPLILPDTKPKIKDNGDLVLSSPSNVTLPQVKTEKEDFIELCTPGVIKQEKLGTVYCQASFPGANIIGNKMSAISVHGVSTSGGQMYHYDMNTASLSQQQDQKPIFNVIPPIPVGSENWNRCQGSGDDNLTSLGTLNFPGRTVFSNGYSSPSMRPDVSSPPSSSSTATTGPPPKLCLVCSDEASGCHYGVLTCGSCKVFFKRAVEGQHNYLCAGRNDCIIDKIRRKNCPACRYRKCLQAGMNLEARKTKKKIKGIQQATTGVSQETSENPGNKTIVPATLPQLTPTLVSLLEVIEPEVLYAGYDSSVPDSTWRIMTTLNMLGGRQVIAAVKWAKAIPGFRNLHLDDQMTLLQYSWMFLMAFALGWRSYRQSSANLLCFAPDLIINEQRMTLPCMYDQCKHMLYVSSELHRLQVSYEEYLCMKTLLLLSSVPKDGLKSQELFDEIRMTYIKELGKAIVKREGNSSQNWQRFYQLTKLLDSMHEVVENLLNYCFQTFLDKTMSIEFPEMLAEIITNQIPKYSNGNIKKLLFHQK

CC(C)c1ccc(NC(=O)N(C)C)cc1
inactive: Potency [1] | Potency [2] | Potency [3] | Potency [4] | outcome [5] | outcome [6] | outcome [7] | outcome [8] | outcome [9] | outcome [10] | outcome [11] | outcome [12] | outcome [13] | outcome [14] | outcome [15] | Potency [16] | Potency [17]

Nc1ccc2c(c1)Cc1ccccc1-2
inactive: Potency [2] | Potency [3] | Potency [4] | outcome [5] | outcome [6] | outcome [7] | outcome [8] | outcome [9] | outcome [10] | outcome [11] | outcome [12] | outcome [13] | outcome [18] | outcome [14] | outcome [15] | Potency [16]

CCCCCCCCCCCCN=C(N)N
inactive: activation [1] -6.24% [at 3.63 µM] | activity change, negative = cytotoxicity [2] -15.7% [at 3.63 µM] | activity, negative = cytotoxicity [3] -6.8% [at 3.63 µM] | fluorescence, relative to Rose Bengal [5] 0.188% [at 3.72 µM] | fluorescence, % of fluorescein control [6] -0.0052% [at 3.72 µM] | fluorescence, % of triamterene [7] -0.0427% [at 3.72 µM] | fluorescence, % of fluorescent control [8] 0.144% [at 3.72 µM] | fluorescence, % of fluorescein [9] 0.14% [at 3.72 µM] | fluorescence, % of fluorescent control [10] -0.0835% [at 3.72 µM] | activity change [11] 0.0011% [at 3.72 µM] | fluorescence, % of fluorescent control [12] 0.145% [at 3.72 µM] | fluorescence, % of Rose Bengal [13] 0.0947% [at 3.72 µM] | fluorescence, % of fluorescein control [14] -0.0679% [at 3.72 µM] | fluorescence, % of fluorescent control [15] 0.0214% [at 3.72 µM] | activation [16] -0.603% [at 3.1 µM]

Nc1c(Br)cc(Br)c2c1C(=O)c1ccccc1C2=O
inactive: Potency [1] | Potency [3] | Potency [4] | fluorescence, relative to Rose Bengal [5] -0.0013% [at 18.6 µM] | fluorescence, % of fluorescein control [6] 0.0991% [at 18.6 µM] | fluorescence, % of triamterene [7] -0.127% [at 18.6 µM] | fluorescence, % of fluorescent control [8] -0.009% [at 18.6 µM] | fluorescence, % of fluorescein [9] -0.0125% [at 18.6 µM] | fluorescence, % of fluorescent control [10] -0.168% [at 18.6 µM] | activity change [11] 0.0661% [at 18.6 µM] | fluorescence, % of fluorescent control [12] -0.754% [at 18.6 µM] | fluorescence, % of Rose Bengal [13] -0.122% [at 18.6 µM] | fluorescence, % of fluorescent control [18] -0.366% [at 18.6 µM] | fluorescence, % of fluorescein control [14] -0.0249% [at 18.6 µM] | fluorescence, % of fluorescent control [15] -0.122% [at 18.6 µM]
active: Potency [19] 2.29 µM

CC(C)[C@@H](C(=O)O[C@@H](C#N)c1cccc(Oc2ccccc2)c1)c1ccc(Cl)cc1
inactive: Potency [1] | Potency [2] | Potency [3] | outcome [5] | outcome [6] | outcome [7] | outcome [8] | outcome [9] | outcome [10] | outcome [11] | outcome [12] | outcome [13] | outcome [18] | outcome [14] | outcome [15]
active: Potency [19] 12.4 µM and 30.6 µM

C[C@]12C=CC3=C4CCC(=O)C=C4CC[C@H]3[C@@H]1CC[C@@H]2O
inactive: Potency [1] | Potency [3] | Potency [4] | outcome [5] | outcome [6] | outcome [8] | outcome [9] | outcome [11] | outcome [12] | outcome [13] | outcome [14]

Nc1ccccc1C(=O)OCCc1ccccc1
active: Potency [1] 1.09 µM and 433 nM | Potency [19] 48.8 µM and 43.3 µM
inactive: Potency [2] | Potency [3] | outcome [5] | outcome [6] | outcome [7] | outcome [8] | outcome [9] | outcome [10] | outcome [11] | outcome [12] | outcome [13] | outcome [18] | outcome [14] | outcome [15] | Potency [16] | Potency [17]

CCC(C)(C)O
inactive: Potency [1] | Potency [3] | Potency [4] | outcome [5] | outcome [6] | outcome [7] | outcome [8] | outcome [9] | outcome [10] | outcome [11] | outcome [12] | outcome [13] | outcome [18] | outcome [14] | outcome [15] | Potency [16]
